About 79,000 compounds went through this panel and 15% of them were active in at least one assay; those are over-represented in the sample as a whole. Unmarked numbers belong to inactive results. Active and inactive are the calls of the source. Rule as the data show it: active = growth inhibition above about 70%; inactive = the rest.
Assay: NCI Yeast Anticancer Drug Screen. Data for the wt1 strain (AID 149);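 also: 0% = growth of vehicle-treated wt1 cultures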
Settings: S. cerevisiae wt1 strain (SPY 50644) growth inhibition; at 3.7 µM; stronger effect = higher value
How it was run: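 Using yeast strain wt1, compound-induced growth inhibition was determined against vehicle-treated cultures.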

| Structure (SMILES) | growth inhibition [%] |
| --- | --- |
| O=CC=C(c1ccccc1)c1ccccc1 | 3 |
| FC(F)(F)c1nc2nc(Cl)c(Cl)nc2n1CCCN1CCOCC1 | 1 |
| BrCC[P+](c1ccccc1)(c1ccccc1)c1ccccc1 | -56 |
| N#CSc1ccc(S(N)(=O)=O)cc1 | -50 |
| O=[N+]([O-])c1ccc2nc3ccccc3cc2c1 | -4 |
| O=C(NC(Nc1ccc(F)c(Cl)c1)(C(F)(F)F)C(F)(F)F)C(C(F)(F)F)C(F)(F)F | 7 |
| O=C(/C=C\c1ccc(Cl)cc1Cl)c1cccs1 | 0 |
| O=C(NCCCCNCCCNC(=O)c1cc(-c2ccccc2)nc2ccccc12)c1cc(-c2ccccc2)nc2ccccc12 | 2 |
| NC(=NCc1ccccc1)N/N=C\c1ccnc2ccccc12 | -1 |
| CCCCN(CCCC)CCSc1ccc(Cl)cc1 | 7 |
| COc1cc(C2C3=C(COC3=O)Oc3cc4c(cc32)OCO4)ccc1O (stereo not drawn) | -7 |
| C#CCCCc1ccccc1 | -24 |
| CCc1ccc(NS(=O)(=O)c2ccccc2)c([N+](=O)[O-])c1 | 6 |
| COc1ccc(C2c3cc4c(cc3OC(C)(O)C2C)OCO4)c(OC)c1 (stereo not drawn) | 3 |
| COC(=O)c1ccc(CCC2=CC(=O)C(Br)=CC2=O)cc1 | 3 |
| NNC(=O)CCc1ccc2ccc3ccccc3c2c1 | 3 |
| Cn1c2ccccc2c(=O)c2cc(NC(=O)CCCCC(=O)Nc3ccc4c(c3)c(=O)c3ccccc3n4C)ccc21 | -4 |
| CC(CC(C)(C)[N+](C)(C)C)[N+](C)(C)C (stereo not drawn) | -2 |
| CC1CCN(CCC(=O)c2ccc(Cl)cc2)CC1 | -1 |
| CCCCCCCCCCCCCCC(C(=O)[O-])[n+]1ccccc1 (stereo not drawn) | -3 |

| Structure (SMILES) | growth inhibition [%] |
| --- | --- |
| CNC1C(OC2C(OC3C(O)C(O)C(N=C(N)N)C(O)C3N=C(N)N)OC(C)C2(O)CO)OC(CO)C(O)C1O (stereo not drawn) | -4 |
| O=C(O)c1ccccc1-c1ccccc1C(=O)Nc1ccc2c(c1)Cc1ccccc1-2 | 7 |
| O=[N+]([O-])c1cccc2nc3ccccc3c(NCCCN3CCOCC3)c12 | 38 |
| C=CC(C)(O)CCC1C(=C)C(O)CC2C(C)(C)CCCC12C (stereo not drawn) | -10 |
| CN1c2ccc(Cl)cc2C(=O)NC1c1ccc([N+](=O)[O-])s1 (stereo not drawn) | 1 |
| [O-][n+]1c2ccc(O)cc2nc2ccc(Br)cc21 | 14 |
| O=C1c2ccccc2-c2nc3ccccc3nc21 | -17 |
| CCCCN1C(=O)N(c2ccc(OCC)cc2)C2N(CCCC)C1C(C)(C)C2(C)C (stereo not drawn) | 3 |
| CO[C@H]1C[C@](C)(O)Cc2cc3c(c(O)c21)C(=O)c1c(O)cc2c(c1C3=O)O[C@@H]1O[C@@]2(C)[C@H](O)[C@@H](N(C)C)[C@@H]1O | -38 |
| COc1cc2c(cc1[N+](=O)[O-])C(=O)C(Br)(Br)CCC2 | 50 |
| O=C1OC(CCl)CN1/N=C/c1ccc([N+](=O)[O-])o1 (stereo not drawn) | 2 |
| CN(C)CCOc1ccc2c(c1)C/C(=C/c1ncc([N+](=O)[O-])n1C)C2=O | 5 |
| CCCCCCCCCCCCCCCCCCN(C)CC(COP(=O)([O-])OCC[N+](C)(C)C)OC (stereo not drawn) | -2 |
| CC(C)c1ccccc1NC(=O)/C(Cl)=C(\Cl)C(=O)O | -1 |
| O=[N+]([O-])C(=C(Sc1ccccc1)Sc1ccccc1)C(Cl)=C(Cl)Cl | 13 |
| C(=C\c1ccccc1)/COc1ccccc1C(N1CCOCC1)n1nc2ccccc2n1 (stereo not drawn) | 36 |
| O=C1C(Nc2ccccc2)=C(Oc2ccccc2)C(=O)c2ccccc21 | -10 |
| CCN(CC)CCN1C(=O)c2cccc3cc(OC)cc(c23)C1=O | 1 |
| CN(C)Cc1cc(N=Nc2ccc(Cl)cc2)cc(CN(C)C)c1O | 4 |

Same assay, conditions: S. cerevisiae wt1 strain (SPY 50644) growth inhibition; at 11.0 µM; stronger effect = higher value

| Structure (SMILES) | growth inhibition |
| --- | --- |
| O=CC=C(c1ccccc1)c1ccccc1 | -4% |
| FC(F)(F)c1nc2nc(Cl)c(Cl)nc2n1CCCN1CCOCC1 | 7% |
| BrCC[P+](c1ccccc1)(c1ccccc1)c1ccccc1 | -4% |
| N#CSc1ccc(S(N)(=O)=O)cc1 | -31% |
| O=[N+]([O-])c1ccc2nc3ccccc3cc2c1 | -7% |
| O=C(NC(Nc1ccc(F)c(Cl)c1)(C(F)(F)F)C(F)(F)F)C(C(F)(F)F)C(F)(F)F | 48% |
| O=C(/C=C\c1ccc(Cl)cc1Cl)c1cccs1 | -5% |
| O=C(NCCCCNCCCNC(=O)c1cc(-c2ccccc2)nc2ccccc12)c1cc(-c2ccccc2)nc2ccccc12 | 2% |
| NC(=NCc1ccccc1)N/N=C\c1ccnc2ccccc12 | -2% |
| CCCCN(CCCC)CCSc1ccc(Cl)cc1 | 12% |
| COc1cc(C2C3=C(COC3=O)Oc3cc4c(cc32)OCO4)ccc1O (stereo not drawn) | -5% |
| C#CCCCc1ccccc1 | -28% |
| CCc1ccc(NS(=O)(=O)c2ccccc2)c([N+](=O)[O-])c1 | 2% |
| COc1ccc(C2c3cc4c(cc3OC(C)(O)C2C)OCO4)c(OC)c1 (stereo not drawn) | -2% |
| COC(=O)c1ccc(CCC2=CC(=O)C(Br)=CC2=O)cc1 | 4% |
| NNC(=O)CCc1ccc2ccc3ccccc3c2c1 | 3% |
| Cn1c2ccccc2c(=O)c2cc(NC(=O)CCCCC(=O)Nc3ccc4c(c3)c(=O)c3ccccc3n4C)ccc21 | -1% |
| CC(CC(C)(C)[N+](C)(C)C)[N+](C)(C)C (stereo not drawn) | -3% |
| CC1CCN(CCC(=O)c2ccc(Cl)cc2)CC1 | -1% |
| CCCCCCCCCCCCCCC(C(=O)[O-])[n+]1ccccc1 (stereo not drawn) | -4% |

| Structure (SMILES) | growth inhibition |
| --- | --- |
| CNC1C(OC2C(OC3C(O)C(O)C(N=C(N)N)C(O)C3N=C(N)N)OC(C)C2(O)CO)OC(CO)C(O)C1O (stereo not drawn) | -4% |
| O=C(O)c1ccccc1-c1ccccc1C(=O)Nc1ccc2c(c1)Cc1ccccc1-2 | 16% |
| O=[N+]([O-])c1cccc2nc3ccccc3c(NCCCN3CCOCC3)c12 | 90% (active) |
| C=CC(C)(O)CCC1C(=C)C(O)CC2C(C)(C)CCCC12C (stereo not drawn) | -17% |
| CN1c2ccc(Cl)cc2C(=O)NC1c1ccc([N+](=O)[O-])s1 (stereo not drawn) | 17% |
| [O-][n+]1c2ccc(O)cc2nc2ccc(Br)cc21 | 22% |
| O=C1c2ccccc2-c2nc3ccccc3nc21 | -11% |
| CCCCN1C(=O)N(c2ccc(OCC)cc2)C2N(CCCC)C1C(C)(C)C2(C)C (stereo not drawn) | 9% |
| CO[C@H]1C[C@](C)(O)Cc2cc3c(c(O)c21)C(=O)c1c(O)cc2c(c1C3=O)O[C@@H]1O[C@@]2(C)[C@H](O)[C@@H](N(C)C)[C@@H]1O | -39% |
| COc1cc2c(cc1[N+](=O)[O-])C(=O)C(Br)(Br)CCC2 | 91% (active) |
| O=C1OC(CCl)CN1/N=C/c1ccc([N+](=O)[O-])o1 (stereo not drawn) | 14% |
| CN(C)CCOc1ccc2c(c1)C/C(=C/c1ncc([N+](=O)[O-])n1C)C2=O | 20% |
| CCCCCCCCCCCCCCCCCCN(C)CC(COP(=O)([O-])OCC[N+](C)(C)C)OC (stereo not drawn) | 97% (active) |
| CC(C)c1ccccc1NC(=O)/C(Cl)=C(\Cl)C(=O)O | -1% |
| O=[N+]([O-])C(=C(Sc1ccccc1)Sc1ccccc1)C(Cl)=C(Cl)Cl | 25% |
| C(=C\c1ccccc1)/COc1ccccc1C(N1CCOCC1)n1nc2ccccc2n1 (stereo not drawn) | 33% |
| O=C1C(Nc2ccccc2)=C(Oc2ccccc2)C(=O)c2ccccc21 | 7% |
| CCN(CC)CCN1C(=O)c2cccc3cc(OC)cc(c23)C1=O | -3% |
| CN(C)Cc1cc(N=Nc2ccc(Cl)cc2)cc(CN(C)C)c1O | 8% |
